Binding signal data for one sequence are collected here from article PMC7862700, “An all-to-all approach to the identification of sequence-specific readers for epigenetic DNA modifications on cytosine”.

Holding throughout (assay): DAPPL (digital affinity profiling via proximity ligation, sequencing); 10 mM Tris-HCl pH 7.5, 50 mM NaCl, 1 mM DTT, 4% glycerol, room temperature, 30 min; GST-TFs on glutathione beads, 16-mer random dsDNA library, 0.1% formaldehyde crosslink after washing; high values mean tight binding
Experiment [1] deals with T1, FLI1 (Homo sapiens, UniProt Q01543 1-452).
T1 sequence: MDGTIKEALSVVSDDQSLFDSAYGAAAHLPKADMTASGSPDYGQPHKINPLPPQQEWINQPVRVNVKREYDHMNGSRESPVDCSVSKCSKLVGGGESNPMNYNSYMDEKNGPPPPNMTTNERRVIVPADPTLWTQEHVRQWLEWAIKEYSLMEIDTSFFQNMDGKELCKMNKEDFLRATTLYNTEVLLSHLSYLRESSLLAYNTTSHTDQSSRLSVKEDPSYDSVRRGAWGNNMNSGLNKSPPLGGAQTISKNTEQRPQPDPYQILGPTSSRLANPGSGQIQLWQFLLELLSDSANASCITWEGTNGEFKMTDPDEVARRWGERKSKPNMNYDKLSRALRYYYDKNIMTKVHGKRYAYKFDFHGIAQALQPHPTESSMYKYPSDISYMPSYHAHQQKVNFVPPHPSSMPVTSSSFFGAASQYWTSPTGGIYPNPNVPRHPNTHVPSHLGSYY
Conditions: protein: recombinant; tags: N-terminal GST; dsDNA, one strand shown. The method in brief:
(§1)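 Binding signal is given per hexamer as its read frequency for a factor divided by its frequency in the tag-only sample. GST-fused human transcription factors were expressed in yeast, captured on glutathione beads, barcoded with DNA and pooled with that sample, then incubated with 200 nmole of a 16-mer random double-stranded DNA library in Tris/NaCl/DTT/glycerol buffer for 30 min at room temperature. The pools were then washed, crosslinked, proximity-ligated, amplified by PCR and sequenced on an Illumina NextSeq500.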

Experiment [2] addresses T2, ELK1 (Homo sapiens, UniProt P19419 1-428).
T2 sequence: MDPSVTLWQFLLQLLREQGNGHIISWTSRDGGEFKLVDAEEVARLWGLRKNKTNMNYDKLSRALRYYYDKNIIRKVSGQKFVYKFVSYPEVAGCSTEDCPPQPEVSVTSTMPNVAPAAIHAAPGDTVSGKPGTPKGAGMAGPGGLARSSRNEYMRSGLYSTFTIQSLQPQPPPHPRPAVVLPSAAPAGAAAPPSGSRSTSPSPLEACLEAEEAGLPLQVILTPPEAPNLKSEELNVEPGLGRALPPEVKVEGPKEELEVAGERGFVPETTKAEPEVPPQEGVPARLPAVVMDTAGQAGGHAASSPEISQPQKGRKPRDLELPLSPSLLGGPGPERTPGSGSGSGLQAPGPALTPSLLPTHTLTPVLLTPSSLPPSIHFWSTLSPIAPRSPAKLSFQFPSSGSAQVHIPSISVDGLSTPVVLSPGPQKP
Particulars: protein: recombinant; tags: N-terminal GST; dsDNA, one strand shown. The method in brief: as §1

The target in experiment [3] is T3, GABPA (Homo sapiens, UniProt Q06546 1-454).
T3 sequence: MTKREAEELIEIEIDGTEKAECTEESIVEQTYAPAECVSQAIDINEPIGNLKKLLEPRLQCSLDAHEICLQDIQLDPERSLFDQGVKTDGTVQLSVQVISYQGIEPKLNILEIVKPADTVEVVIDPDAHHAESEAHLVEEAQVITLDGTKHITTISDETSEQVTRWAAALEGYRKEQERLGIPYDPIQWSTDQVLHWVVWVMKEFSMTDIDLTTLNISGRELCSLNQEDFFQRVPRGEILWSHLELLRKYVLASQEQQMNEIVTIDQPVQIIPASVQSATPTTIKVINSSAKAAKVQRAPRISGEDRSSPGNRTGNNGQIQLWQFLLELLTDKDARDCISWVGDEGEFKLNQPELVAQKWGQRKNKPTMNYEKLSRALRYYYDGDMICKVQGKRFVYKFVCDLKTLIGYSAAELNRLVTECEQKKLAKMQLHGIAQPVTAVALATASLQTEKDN
Particulars: protein: recombinant; tags: N-terminal GST; dsDNA, one strand shown. A digest of the protocol:
as §1

The target of experiment [4] is T4, ERG (Homo sapiens, UniProt P11308 1-479).
T4 sequence: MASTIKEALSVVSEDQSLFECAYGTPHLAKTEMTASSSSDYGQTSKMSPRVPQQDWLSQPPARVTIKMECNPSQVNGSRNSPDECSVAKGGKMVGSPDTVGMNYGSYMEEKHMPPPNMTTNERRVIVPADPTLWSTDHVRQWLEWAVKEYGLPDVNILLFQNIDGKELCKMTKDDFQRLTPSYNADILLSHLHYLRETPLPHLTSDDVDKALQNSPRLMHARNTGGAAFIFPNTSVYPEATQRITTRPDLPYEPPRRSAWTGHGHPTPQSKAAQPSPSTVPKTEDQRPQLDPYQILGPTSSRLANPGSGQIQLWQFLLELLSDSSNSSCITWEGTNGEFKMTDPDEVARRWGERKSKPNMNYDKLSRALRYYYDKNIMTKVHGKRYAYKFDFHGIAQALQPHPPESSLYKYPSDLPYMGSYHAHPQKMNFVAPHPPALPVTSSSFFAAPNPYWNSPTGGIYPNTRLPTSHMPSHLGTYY
Particulars: protein: recombinant; tags: N-terminal GST; dsDNA, one strand shown. The method in brief: as §1

The target in experiment [5] is ELF1 (Homo sapiens, UniProt P32519 1-619). Conditions: protein: recombinant; tags: N-terminal GST; dsDNA, one strand shown. A digest of the protocol:
as §1

The target in experiment [6] is T5, EHF (Homo sapiens, UniProt Q9NZC4 1-300).
T5 sequence: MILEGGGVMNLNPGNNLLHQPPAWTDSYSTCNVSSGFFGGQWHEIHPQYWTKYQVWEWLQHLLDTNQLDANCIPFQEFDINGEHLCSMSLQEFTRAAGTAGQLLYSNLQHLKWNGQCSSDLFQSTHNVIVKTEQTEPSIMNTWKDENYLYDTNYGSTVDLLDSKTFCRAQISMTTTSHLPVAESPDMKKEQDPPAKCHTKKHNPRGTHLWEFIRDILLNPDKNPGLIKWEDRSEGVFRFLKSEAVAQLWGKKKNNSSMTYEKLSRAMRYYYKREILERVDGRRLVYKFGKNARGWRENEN
Conditions: protein: recombinant; tags: N-terminal GST; dsDNA, one strand shown. A digest of the protocol:
as §1

Experiment [7] deals with SPI1 (Homo sapiens, UniProt P17947 1-270). Particulars: protein: recombinant; tags: N-terminal GST; dsDNA, one strand shown. A digest of the protocol:
as §1

In experiment [8] the target is SPIB (Homo sapiens, UniProt Q01892 1-262). Particulars: protein: recombinant; tags: N-terminal GST; dsDNA, one strand shown. A digest of the protocol:
as §1

Experiment [9] has as its target T6, ELK3 (Homo sapiens, UniProt P41970 1-407).
T6 sequence: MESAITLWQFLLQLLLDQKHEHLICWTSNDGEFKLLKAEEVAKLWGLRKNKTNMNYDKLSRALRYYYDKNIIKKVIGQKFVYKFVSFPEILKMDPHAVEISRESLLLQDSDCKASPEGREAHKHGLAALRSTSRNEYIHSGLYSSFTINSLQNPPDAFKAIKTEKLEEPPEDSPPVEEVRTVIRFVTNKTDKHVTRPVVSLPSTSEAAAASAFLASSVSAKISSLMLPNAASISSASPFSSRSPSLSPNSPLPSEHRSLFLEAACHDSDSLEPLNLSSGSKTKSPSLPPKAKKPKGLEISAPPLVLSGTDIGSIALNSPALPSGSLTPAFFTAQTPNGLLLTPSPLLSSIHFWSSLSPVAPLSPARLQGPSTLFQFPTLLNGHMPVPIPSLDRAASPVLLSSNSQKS
Particulars: protein: recombinant; tags: N-terminal GST; dsDNA, one strand shown. The method in brief: as §1

Experiment [10] concerns the target T7, FEV (Homo sapiens, UniProt Q99581 1-238).
T7 sequence: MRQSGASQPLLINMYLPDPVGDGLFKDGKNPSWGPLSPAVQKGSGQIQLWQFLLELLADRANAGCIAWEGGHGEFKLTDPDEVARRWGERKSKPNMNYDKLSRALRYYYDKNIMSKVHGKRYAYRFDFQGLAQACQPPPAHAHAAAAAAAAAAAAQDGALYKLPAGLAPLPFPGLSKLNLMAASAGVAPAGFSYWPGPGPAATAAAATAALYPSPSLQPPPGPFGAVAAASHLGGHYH
Conditions: protein: recombinant; tags: N-terminal GST; dsDNA, one strand shown. A digest of the protocol: as §1

Experiment [11] deals with ETV5 (Homo sapiens, UniProt P41161 1-510). Conditions: protein: recombinant; tags: N-terminal GST; dsDNA, one strand shown. A digest of the protocol: as §1
Experiment [12] deals with HSF1 (Homo sapiens, UniProt Q00613 1-529). Conditions: protein: recombinant; tags: N-terminal GST; chain copies: 3; dsDNA, one strand shown. The method in brief: as §1
Experiment [13] has as its target T8, SPIC (Homo sapiens, UniProt Q8N5J4 1-248).
T8 sequence: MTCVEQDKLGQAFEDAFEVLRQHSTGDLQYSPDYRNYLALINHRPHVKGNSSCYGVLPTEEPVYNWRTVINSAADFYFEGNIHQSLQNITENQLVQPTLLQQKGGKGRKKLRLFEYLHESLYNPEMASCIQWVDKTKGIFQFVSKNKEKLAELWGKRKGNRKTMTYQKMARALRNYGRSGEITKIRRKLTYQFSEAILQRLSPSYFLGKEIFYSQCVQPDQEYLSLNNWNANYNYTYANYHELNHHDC
Conditions: protein: recombinant; tags: N-terminal GST; dsDNA, one strand shown. A digest of the protocol:
as §1

Experiment [14] has as its target ELF4 (Homo sapiens, UniProt Q99607 1-663). Conditions: protein: recombinant; tags: N-terminal GST; dsDNA, one strand shown. The method in brief: as §1
Experiment [15] addresses T9, ELK4 (Homo sapiens, UniProt P28324-2 1-405).
T9 sequence: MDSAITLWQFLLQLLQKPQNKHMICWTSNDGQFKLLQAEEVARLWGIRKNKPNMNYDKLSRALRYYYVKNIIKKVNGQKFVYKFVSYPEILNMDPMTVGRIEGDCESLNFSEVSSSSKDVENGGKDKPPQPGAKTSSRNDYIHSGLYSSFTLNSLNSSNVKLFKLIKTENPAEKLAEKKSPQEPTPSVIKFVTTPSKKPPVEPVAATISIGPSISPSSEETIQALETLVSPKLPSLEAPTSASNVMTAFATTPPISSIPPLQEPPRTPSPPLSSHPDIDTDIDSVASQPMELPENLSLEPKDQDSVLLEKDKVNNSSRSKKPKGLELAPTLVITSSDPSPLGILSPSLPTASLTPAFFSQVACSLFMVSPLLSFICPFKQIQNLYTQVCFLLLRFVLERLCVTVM
Conditions: protein: recombinant; tags: N-terminal GST; dsDNA, one strand shown. A digest of the protocol:
as §1

In experiment [16] the target is T10, ETV2 (Homo sapiens, UniProt O00321 1-342).
T10 sequence: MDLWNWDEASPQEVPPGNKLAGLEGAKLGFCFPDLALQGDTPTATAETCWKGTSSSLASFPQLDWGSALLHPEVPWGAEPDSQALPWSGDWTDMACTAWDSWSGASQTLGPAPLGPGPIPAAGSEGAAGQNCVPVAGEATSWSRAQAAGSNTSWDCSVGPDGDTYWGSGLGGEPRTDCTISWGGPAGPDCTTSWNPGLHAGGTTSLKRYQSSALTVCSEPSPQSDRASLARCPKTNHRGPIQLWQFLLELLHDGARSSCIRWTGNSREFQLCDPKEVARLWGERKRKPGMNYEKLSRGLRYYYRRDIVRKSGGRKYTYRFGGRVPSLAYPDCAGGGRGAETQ
Conditions: protein: recombinant; tags: N-terminal GST; dsDNA, one strand shown. The method in brief:
as §1

Experiment [17] has as its target T11, ELF3 (Homo sapiens, UniProt P78545 1-371).
T11 sequence: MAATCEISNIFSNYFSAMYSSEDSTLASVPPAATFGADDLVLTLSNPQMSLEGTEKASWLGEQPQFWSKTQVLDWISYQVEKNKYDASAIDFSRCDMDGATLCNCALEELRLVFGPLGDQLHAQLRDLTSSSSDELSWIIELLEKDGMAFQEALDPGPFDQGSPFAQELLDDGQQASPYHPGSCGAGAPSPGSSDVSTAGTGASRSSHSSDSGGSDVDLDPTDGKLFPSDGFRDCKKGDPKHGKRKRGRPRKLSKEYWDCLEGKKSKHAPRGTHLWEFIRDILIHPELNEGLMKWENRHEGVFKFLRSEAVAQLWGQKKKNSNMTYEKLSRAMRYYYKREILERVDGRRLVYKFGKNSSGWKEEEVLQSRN
Conditions: protein: recombinant; tags: N-terminal GST; dsDNA, one strand shown. A digest of the protocol:
as §1

The target in experiment [18] is CRX (Homo sapiens, UniProt O43186 1-299). Conditions: protein: recombinant; tags: N-terminal GST; dsDNA, one strand shown. A digest of the protocol: as §1
Experiment [19] addresses ETV1 (Homo sapiens, UniProt P50549 1-477). Particulars: protein: recombinant; tags: N-terminal GST; dsDNA, one strand shown. A digest of the protocol:
as §1

Sequence of CRX (O43186 whole entry): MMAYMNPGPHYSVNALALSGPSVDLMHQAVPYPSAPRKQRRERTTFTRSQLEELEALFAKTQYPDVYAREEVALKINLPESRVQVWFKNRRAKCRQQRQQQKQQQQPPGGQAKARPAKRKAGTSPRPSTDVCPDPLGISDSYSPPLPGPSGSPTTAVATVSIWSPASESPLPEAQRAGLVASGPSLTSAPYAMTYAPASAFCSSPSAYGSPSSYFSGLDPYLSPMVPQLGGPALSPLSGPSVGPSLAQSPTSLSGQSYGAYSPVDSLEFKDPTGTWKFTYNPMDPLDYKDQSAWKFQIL
Sequence of ETV5 (P41161 whole entry): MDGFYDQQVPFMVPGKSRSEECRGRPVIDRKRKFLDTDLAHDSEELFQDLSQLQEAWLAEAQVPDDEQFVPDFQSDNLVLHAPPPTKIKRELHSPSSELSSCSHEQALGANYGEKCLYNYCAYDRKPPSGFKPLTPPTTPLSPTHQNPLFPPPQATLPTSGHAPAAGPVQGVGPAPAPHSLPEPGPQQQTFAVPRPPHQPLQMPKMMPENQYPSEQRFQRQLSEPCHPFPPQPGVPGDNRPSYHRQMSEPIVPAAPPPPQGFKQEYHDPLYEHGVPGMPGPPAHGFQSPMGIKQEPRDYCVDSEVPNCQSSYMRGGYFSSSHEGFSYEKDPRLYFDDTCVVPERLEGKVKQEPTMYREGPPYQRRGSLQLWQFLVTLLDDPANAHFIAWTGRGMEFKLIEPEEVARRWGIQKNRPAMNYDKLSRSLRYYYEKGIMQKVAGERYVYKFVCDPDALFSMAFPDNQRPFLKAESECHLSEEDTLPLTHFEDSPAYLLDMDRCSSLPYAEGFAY
Sequence of ETV1 (P50549 whole entry): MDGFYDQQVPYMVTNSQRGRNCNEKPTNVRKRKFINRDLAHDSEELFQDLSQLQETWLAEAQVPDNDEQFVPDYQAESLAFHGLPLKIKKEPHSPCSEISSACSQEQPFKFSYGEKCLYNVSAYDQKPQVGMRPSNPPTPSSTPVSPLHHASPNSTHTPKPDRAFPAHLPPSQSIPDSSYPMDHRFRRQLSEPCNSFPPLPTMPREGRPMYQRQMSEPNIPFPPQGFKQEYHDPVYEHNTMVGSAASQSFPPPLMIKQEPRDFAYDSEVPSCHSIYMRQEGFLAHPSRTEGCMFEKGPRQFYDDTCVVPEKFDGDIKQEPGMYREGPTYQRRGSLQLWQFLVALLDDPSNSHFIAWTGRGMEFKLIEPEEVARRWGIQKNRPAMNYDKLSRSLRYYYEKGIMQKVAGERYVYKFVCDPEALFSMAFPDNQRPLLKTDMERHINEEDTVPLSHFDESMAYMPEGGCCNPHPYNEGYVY
Sequence of ELF1 (P32519 whole entry): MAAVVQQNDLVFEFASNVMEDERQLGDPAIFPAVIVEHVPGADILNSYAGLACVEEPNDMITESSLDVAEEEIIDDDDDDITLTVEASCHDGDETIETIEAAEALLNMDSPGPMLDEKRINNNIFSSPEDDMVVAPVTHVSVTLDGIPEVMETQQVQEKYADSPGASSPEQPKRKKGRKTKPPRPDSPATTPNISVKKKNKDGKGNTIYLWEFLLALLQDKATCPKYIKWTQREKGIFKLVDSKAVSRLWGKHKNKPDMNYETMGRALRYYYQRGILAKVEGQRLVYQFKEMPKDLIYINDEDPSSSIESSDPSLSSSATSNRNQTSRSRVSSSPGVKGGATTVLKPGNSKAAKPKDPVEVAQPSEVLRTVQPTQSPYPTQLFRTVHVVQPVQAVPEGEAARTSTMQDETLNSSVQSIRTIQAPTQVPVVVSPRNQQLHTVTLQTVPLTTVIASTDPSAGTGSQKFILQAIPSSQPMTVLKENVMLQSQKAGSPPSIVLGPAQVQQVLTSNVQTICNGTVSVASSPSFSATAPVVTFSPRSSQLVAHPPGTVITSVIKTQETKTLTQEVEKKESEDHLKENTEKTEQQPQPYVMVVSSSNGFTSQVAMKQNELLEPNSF
Sequence of SPIB (Q01892 whole entry): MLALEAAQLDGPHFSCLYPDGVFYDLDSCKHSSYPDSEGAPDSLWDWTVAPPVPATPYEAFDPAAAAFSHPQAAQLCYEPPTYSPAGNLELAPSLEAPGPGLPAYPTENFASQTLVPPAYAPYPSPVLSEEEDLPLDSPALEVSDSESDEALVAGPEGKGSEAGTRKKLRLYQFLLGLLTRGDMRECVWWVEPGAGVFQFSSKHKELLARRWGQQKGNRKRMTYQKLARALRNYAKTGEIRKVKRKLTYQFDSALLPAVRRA
Sequence of ELF4 (Q99607 whole entry): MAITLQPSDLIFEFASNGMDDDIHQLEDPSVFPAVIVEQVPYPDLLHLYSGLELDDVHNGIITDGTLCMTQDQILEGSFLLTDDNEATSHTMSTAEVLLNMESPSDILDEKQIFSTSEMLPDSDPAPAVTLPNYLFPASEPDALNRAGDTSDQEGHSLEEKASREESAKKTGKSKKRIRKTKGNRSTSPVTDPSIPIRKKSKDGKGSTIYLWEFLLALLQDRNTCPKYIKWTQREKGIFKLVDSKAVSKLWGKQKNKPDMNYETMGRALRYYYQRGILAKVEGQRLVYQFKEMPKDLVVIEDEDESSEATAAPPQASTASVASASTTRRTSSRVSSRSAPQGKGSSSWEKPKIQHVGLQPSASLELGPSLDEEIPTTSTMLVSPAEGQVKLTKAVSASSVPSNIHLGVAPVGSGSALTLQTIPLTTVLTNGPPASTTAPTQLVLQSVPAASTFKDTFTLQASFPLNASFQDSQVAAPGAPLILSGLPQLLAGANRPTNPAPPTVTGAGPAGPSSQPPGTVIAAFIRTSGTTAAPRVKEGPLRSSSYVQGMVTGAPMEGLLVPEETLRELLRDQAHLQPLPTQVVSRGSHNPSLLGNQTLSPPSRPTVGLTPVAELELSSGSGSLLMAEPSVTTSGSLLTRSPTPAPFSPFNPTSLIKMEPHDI
Sequence of HSF1 (Q00613 whole entry): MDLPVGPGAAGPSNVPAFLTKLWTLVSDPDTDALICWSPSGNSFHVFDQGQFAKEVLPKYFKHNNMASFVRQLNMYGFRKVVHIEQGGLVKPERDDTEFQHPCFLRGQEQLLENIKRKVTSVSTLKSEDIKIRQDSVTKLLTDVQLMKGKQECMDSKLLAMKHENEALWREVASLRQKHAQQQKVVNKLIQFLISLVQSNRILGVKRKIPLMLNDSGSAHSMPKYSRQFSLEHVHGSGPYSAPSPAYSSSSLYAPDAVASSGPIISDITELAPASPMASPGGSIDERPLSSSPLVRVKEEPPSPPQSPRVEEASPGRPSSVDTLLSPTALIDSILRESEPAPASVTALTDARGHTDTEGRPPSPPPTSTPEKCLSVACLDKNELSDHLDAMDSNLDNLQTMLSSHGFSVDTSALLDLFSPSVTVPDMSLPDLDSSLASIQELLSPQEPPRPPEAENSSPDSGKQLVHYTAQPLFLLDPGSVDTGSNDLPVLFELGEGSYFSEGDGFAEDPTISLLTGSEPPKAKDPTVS

TATCCC: the binding signal in experiment [1] is 1.63 fold enrichment (6-mer frequency, TF over GST control); in experiment [2], 1.65 fold enrichment (6-mer frequency, TF over GST control); in experiment [3], 1.53 fold enrichment (6-mer frequency, TF over GST control); in experiment [4], 1.58 fold enrichment (6-mer frequency, TF over GST control); in experiment [5], 1.57 fold enrichment (6-mer frequency, TF over GST control); in experiment [6] it was 1.52 fold enrichment (6-mer frequency, TF over GST control). In addition, the binding signal in experiment [7] was 1.36 fold enrichment (6-mer frequency, TF over GST control); in experiment [8], 1.54 fold enrichment (6-mer frequency, TF over GST control); in [9], 1.56 fold enrichment (6-mer frequency, TF over GST control); in experiment [10] it was 1.59 fold enrichment (6-mer frequency, TF over GST control); in [11], 1.64 fold enrichment (6-mer frequency, TF over GST control); in [12], 1.61 fold enrichment (6-mer frequency, TF over GST control). Moreover, the binding signal in [13] is 1.6 fold enrichment (6-mer frequency, TF over GST control); in [14] it was 1.54 fold enrichment (6-mer frequency, TF over GST control); in experiment [15], 1.64 fold enrichment (6-mer frequency, TF over GST control); in [16], 1.44 fold enrichment (6-mer frequency, TF over GST control); in experiment [17], 1.83 fold enrichment (6-mer frequency, TF over GST control); in [18], 2.22 fold enrichment (6-mer frequency, TF over GST control). Besides, the binding signal in experiment [19] is 1.39 fold enrichment (6-mer frequency, TF over GST control).
